# According to PubChem BioAssay (NCATS):
# Some of the results follow. Records with an inconclusive call do not appear. Active and inactive are the calls of the source. Calls follow the shape of the dose curve; as a rule, active = well fitted inhibition curve with a large enough effect; inconclusive = small, poorly fitted or top-dose-only effect; inactive = no such curve, though single readings can be large or run the other way.
# Molecular target: RecQ-like DNA helicase BLM (Homo sapiens) (UniProt P54132)
# Experiment: qHTS for Inhibitors of WRN Helicase: BLM Helicase Counterscreen for WRN Inhibitors (AID 720503); also: nearly all actives have a fitted effect of over 60% in size
# Details: Recombinant BLM helicase DNA unwinding, red fluorescence
# Summary of the method: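 BLM at 1 nM was preincubated with compound for 15 min at room temperature in 25 mM Tris-HCl pH 8.0, 50 mM NaCl, 2 mM MgCl2, 1 mM DTT and 0.01% Tween-20. Unwinding was started with 100 nM DNA and 2 mM ATP (final). Fluorescence (ex 525/em 598 nm) was read twice, 15 min apart, and normalized to enzyme-free and DMSO controls.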
# Potency is read from the fitted curve at half-maximal effect.
# RecQ-like DNA helicase BLM (Homo sapiens), sequence (P54132 whole entry, looked up): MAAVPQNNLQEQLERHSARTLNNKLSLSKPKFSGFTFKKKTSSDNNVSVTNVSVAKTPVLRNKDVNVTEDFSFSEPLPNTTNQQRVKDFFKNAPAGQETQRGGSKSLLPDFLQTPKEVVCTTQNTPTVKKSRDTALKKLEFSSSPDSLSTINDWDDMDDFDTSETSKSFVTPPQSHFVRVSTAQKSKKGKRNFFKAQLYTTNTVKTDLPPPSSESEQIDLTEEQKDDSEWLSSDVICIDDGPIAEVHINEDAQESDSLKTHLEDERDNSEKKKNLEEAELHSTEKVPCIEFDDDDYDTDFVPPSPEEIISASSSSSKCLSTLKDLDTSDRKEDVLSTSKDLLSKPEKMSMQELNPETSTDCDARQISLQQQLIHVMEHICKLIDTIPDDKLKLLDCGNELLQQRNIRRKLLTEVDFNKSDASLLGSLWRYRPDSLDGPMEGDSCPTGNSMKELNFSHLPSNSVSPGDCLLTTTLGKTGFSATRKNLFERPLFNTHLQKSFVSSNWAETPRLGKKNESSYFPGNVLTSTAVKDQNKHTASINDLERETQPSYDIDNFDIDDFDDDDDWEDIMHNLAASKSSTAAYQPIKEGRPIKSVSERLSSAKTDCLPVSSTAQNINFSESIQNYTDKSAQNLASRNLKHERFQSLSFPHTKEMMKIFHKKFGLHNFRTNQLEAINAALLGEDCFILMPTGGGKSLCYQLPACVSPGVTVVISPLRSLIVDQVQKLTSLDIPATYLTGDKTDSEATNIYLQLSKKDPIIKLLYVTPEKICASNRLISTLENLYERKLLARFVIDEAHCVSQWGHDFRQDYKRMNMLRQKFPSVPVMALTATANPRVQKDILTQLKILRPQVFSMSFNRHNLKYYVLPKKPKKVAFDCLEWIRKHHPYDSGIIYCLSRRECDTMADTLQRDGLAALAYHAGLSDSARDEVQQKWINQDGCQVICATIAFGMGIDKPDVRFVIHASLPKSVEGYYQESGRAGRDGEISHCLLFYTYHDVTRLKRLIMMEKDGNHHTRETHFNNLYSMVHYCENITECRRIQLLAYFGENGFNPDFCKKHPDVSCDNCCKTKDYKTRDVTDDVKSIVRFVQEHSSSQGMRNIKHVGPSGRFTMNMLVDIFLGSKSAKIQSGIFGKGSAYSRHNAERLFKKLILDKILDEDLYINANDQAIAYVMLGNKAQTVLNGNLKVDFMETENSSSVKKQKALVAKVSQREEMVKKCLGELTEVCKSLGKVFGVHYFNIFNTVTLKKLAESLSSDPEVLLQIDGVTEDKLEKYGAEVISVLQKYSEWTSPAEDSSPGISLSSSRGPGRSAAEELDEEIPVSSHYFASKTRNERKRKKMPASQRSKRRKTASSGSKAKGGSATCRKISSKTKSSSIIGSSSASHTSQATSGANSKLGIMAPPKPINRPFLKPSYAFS
structure (smiles),measurement,value
COc1ccc(-c2nc3c(c(SCC(=O)Nc4ccc(C(=O)O)cc4)n2)Cc2ccccc2O3)cc1,Potency,3.04 µM (active)
